± gives the standard deviation.
These sequences were tested on MILI (PIWIL2) piRISC loaded with piRNA #1 (26 nt) (assay: pre-steady-state target cleavage rate (min^-1); guide: piRNA #1 5'p-UGAGGUAGUAGGUUGUAUAGUAUCCA; MIWI and MILI are mouse PIWI proteins and EfPiwi is from a freshwater sponge; tags in brackets are library labels; higher = faster piRNA-guided slicing of the target). Conditions: auxiliary factor: 500 nM mouse GTSF1.
In short: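 Cleave-'n-Seq reactions paired 0.1 nM transcribed, DNA-blocked target RNA library with 1 nM active affinity-purified piRISC holding one synthetic guide, plus or minus 500 nM GTSF1 partner protein, in HEPES–potassium acetate buffer at 33 °C for 0–8 or 0–960 min. After sequencing of uncleaved targets and normalisation to depth and weakly complementary targets, the pre-steady-state cleavage rate was taken from a burst-and-steady-state fit. Three trials were pooled, and k3 was capped at 0.0001 min^-1.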
For GGAGAGGAUACUCUACAACCUACUACCUCA, the “pre-steady-state target cleavage rate” value was 0.204 ± 0.013. GGAGACGAUACCUAUACAACCUACUACCUCA was tested, and the “pre-steady-state target cleavage rate” value was 0.104 ± 0.025. GGAGACGAUACUAUAGAACGUACUACCUCA was tested, and the “pre-steady-state target cleavage rate” value was 0.0134 ± 0.0023. GGAGACGAUACUAUACAAGCUACUAGCUCA was tested, and the “pre-steady-state target cleavage rate” value was 0.0998 ± 0.024. GGAGAGGAUACUAGUACAACCUACUACCUCA was tested, and the “pre-steady-state target cleavage rate” value was 0.079 ± 0.011. For GGAGACCAUACUAUACAAGCUAGUACCUCA, the “pre-steady-state target cleavage rate” value was 0.0775 ± 0.016. For GGAGACCAUACUAUUCAAGCUACUACCUCA, the “pre-steady-state target cleavage rate” value was 0.182 ± 0.016. GGAGUGGAUAAUAUACAACCUACUACCUCA was tested, and the “pre-steady-state target cleavage rate” value was 0.168 ± 0.011. In the case of GGAGACCAUACGUAUACAACCUACUACCUCA, the “pre-steady-state target cleavage rate” value is reported as 0.212 ± 0.035. GGAGUGGAUACUAUACAAGCAACUACCUCA was tested, and the “pre-steady-state target cleavage rate” value was 0.00874 ± 0.0017. GGAGAGGAUACUAUACAACCUUCUACCUCA was tested, and the “pre-steady-state target cleavage rate” value was 0.0114 ± 0.0024. With GGAGACGAUACUAUACAACCACUACCUCA the “pre-steady-state target cleavage rate” value was 0.00914 ± 0.0038. For GGAGUGGAUACUAUACAACCAACUACCUCA, the “pre-steady-state target cleavage rate” value was 0.00575 ± 0.0022. For GGAGAGGAUACUUUACAACCUAGUACCUCA, the “pre-steady-state target cleavage rate” value was 0.0146 ± 0.0048. With GGAGAGGAUACUAAACAACCUACUACCUCA the “pre-steady-state target cleavage rate” value was 0.174 ± 0.012. With GGAGACCAUACUAUACAACGUACUUCCUCA the “pre-steady-state target cleavage rate” value was 0.0304 ± 0.0072.

— the supplement of paper PMC10338343
